Anthrax LF prot – Bacillus anthracis LF protease inhibitors, primary screen, biochemical, multiplex microsphere, MLPCN library; Lethal factor (Bacillus anthracis), P15917; multiplex microsphere protease cleavage assay; inhibition, % at 10 µM; 360,000 compounds, 0.12% hits; AID 588501, 2011
BoNT-A LC inh2 – BoNT/A light chain protease inhibitors, primary screen, biochemical, flow cytometry, MLPCN library. 360,000 compounds, 0.17% hits. inhibition, % at 10 µM. multiplex microsphere protease substrate cleavage. Botulinum neurotoxin type A light chain protease (Clostridium botulinum A str. ATCC 3502)
Bead autofluor – flagged as autofluorescent in microsphere protease counterscreen; compound autofluorescence counterscreen, microsphere flow cytometry; active compounds read high; fluorescence intensity (concentration not given with the values); 360,000 compounds, 3.1% hits; AID 624483; in the data active = fluorescence intensity above about 16000; inconclusive = no clear call, values can overlap the other calls
MazEF act – activators of E. coli MazEF toxin-antitoxin RNase, primary screen, biochemical, fluorescence, uHTS; Endoribonuclease toxin MazF (Escherichia coli (strain K12)), P0AE70; FAM/BHQ RNA-DNA oligo cleavage fluorescence, 5 h; 350,000 compounds, 0.32% hits; activation, % at 20 µM; in the data active = activation above about 50%
Target sequence (P0AE70 whole entry, looked up): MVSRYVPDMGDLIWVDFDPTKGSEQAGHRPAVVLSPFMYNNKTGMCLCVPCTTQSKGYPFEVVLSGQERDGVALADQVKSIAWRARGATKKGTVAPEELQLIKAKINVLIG
BoNT-F LC inh – BoNT/F light chain protease inhibitors, primary screen, biochemical, flow cytometry, MLPCN library; Multiplex microsphere protease cleavage assay; inhibition, % at 10 µM; 360,000 compounds, 0.22% hits; AID 588497, 2011; in the data active = inhibition above about 35%, passing the limit was not always enough; inconclusive = no clear call, values can overlap the other calls
Large screens that a line does not name were inactive. Hits are enriched below; roughly 3.7% of the tested compounds scored in any of these assays. Cut-off read from the data, not from the text of the source, unless noted: active = inhibition above about 30%; inconclusive = no clear call, values can overlap the other calls; inactive = below that.

Cc1ccc(C(=O)NC(=S)N2CC(C)OC(C)C2)cc1[N+](=O)[O-] (centres undefined)	Bead autofluor 23557
Cc1ccc(Nc2ncnc3c2oc2ccccc23)cc1	none
Cc1cc(=O)oc(C)c1C(=O)NCCCN1C(C)CCCC1C (centres undefined)	Bead autofluor 24271
COc1ccccc1Oc1ccc2c(c1)C(=O)N(c1ccc(O)cc1)C2=O	none
CN(C(=S)NC1CCCCC1)C1(c2ccccc2Cl)CCCCC1=O (centres undefined)	none
COCC(=O)N[C@@H]1c2ccccc2CC[C@@H]1OCc1ccccc1	none
O=C(NCc1ccco1)c1cc(-c2ccc(F)cc2)on1	Bead autofluor 22220
CCOC(=O)c1cnc(SCC(=O)N2CCc3ccccc32)nc1N	MazEF act 68
O=C(CN1CCCc2ccccc21)NC(=O)NCc1ccccc1	none
COc1ccc(-c2nc3n(c(=O)c2C#N)CCS3)cc1	none
CC(C)C[C@H](NS(=O)(=O)c1ccc(Br)cc1)C(=O)O	Bead autofluor 22565
CNC(=O)C[C@@H]1C(=O)N(c2ccc(Br)cc2)CC1(C)C	none
COc1cc2[nH]cc(C(=O)NCc3ccccc3)c(=O)c2cc1OC	none
Cn1c(SCc2nc3ccccc3[nH]2)nnc1-c1cccnc1	BoNT-A LC inh2 inconclusive, Bead autofluor 20145
CCOC(=O)c1cc2c(c(CSc3nc4ccccc4c(=O)n3Cc3ccco3)c1)OCOC2	Bead autofluor 20266
C#CCOc1nc(C)cc(C)c1S(=O)(=O)c1ccccc1C	none
COC(=O)c1ccc(S(=O)(=O)NCCSc2nnc3c4ccccc4n(C)c3n2)cc1	BoNT-A LC inh2 inconclusive, Bead autofluor 23909
COCc1ccc(C(=O)N2CCCC(N3CCN(c4cccc(Cl)c4)CC3)C2)s1 (centres undefined)	none
CCn1c2ccccc2c2nc3cc(S(=O)(=O)N4CCOCC4)ccc3nc21	Anthrax LF prot 33, BoNT-A LC inh2 40
O=C(NCc1cccs1)C1CCN(c2nccs2)CC1	none
CCC(=O)N(Cc1ccc(C)cc1)Cc1cc2cc3c(cc2[nH]c1=O)OCO3	Bead autofluor 23631
CC(=O)Oc1cccc2c1C(=O)c1c(OC(C)=O)cc(C(=O)O)cc1C2=O	MazEF act 257
Cc1ccc(Cl)cc1NC(=O)c1cccc(OC(F)F)c1	Bead autofluor 20132
N#Cc1nc(Cc2cccc3ccccc23)oc1NCCCN1CCOCC1	none
Cc1ccc(NC(=O)COc2ccc(Br)cc2CO)cc1	Bead autofluor 22055
CCN(CC)CCNC(=O)c1ccc2c(=O)n(C3CCCC3)c(=S)[nH]c2c1	Bead autofluor 20853
CC(C)(C)NC(=O)CN(C(=O)C1(C)CC(=O)N=C2C=CC=CN21)C1CCCC1 (centres undefined)	Bead autofluor 23762
O=C(CN1CCN(c2ccccn2)CC1)N1CC(O)CO1 (centres undefined)	none
Cc1cc(C)nc(N2CCC(C(=O)NC3CCCc4ccccc43)CC2)n1 (centres undefined)	Bead autofluor 19820
COc1cccc(COC(=O)C2CCN(C(=O)c3ccc(F)cc3)CC2)c1OC	none
CCCn1c(N)c(C(=O)CSc2nnc(C3CC3)n2C2CC2)c(=O)[nH]c1=O	none
CCc1ccccc1NC(=O)C1CCCC1	BoNT-F LC inh inconclusive
COc1ccccc1/C=C/C(=O)c1ccccc1	BoNT-F LC inh inconclusive
CCCS(=O)(=O)NC(=O)C1(C)CCCN(C(=O)c2ccc(C#N)cc2)C1 (centres undefined)	none (no result: MazEF act)
COC(=O)c1ccc(COC(=O)CNC(=O)CNC(=O)c2ccc(OC)cc2)cc1	none (no result: Anthrax LF prot, BoNT-A LC inh2, Bead autofluor, BoNT-F LC inh)
CCc1csc(CNC(=O)C2CCC(=O)N(Cc3cccc(OC)c3)C2)n1 (centres undefined)	none
COC(=O)C1=CN(c2cccc(C)c2)C=C(C(=O)OC)C1c1cc(OC)c(O)c([N+](=O)[O-])c1	Bead autofluor 22321
COC(=O)/C=c1/s/c(=C(\C#N)C(=O)NCc2ccco2)n(-c2ccc(C)cc2)c1=O	MazEF act 65.0, BoNT-F LC inh inconclusive
Cc1nc2ccccc2n1CC(O)Cn1c2ccccc2c2ccccc21 (centres undefined)	BoNT-A LC inh2 inconclusive
O=C(c1ccc2c(c1)OCO2)N1CCN(c2ccccn2)CC1	none
N=c1c2c(n(Cc3ccc(Cl)cc3)c3c1CCC3)CCC2	Bead autofluor 20485
Cc1cccc(C(=O)OCC(=O)NC2CC2)c1O	none
CN(Cc1ccc(Cl)c(Cl)c1)C(c1cc2ccccc2o1)c1nnnn1C(C)(C)C (centres undefined)	none (no result: MazEF act)
C[C@H]1CN([C@@H](C)CO)S(=O)(=O)c2ccc(Br)cc2O[C@@H]1CN(C)C(=O)Nc1ccc2c(c1)OCO2	none
Cn1c(N)c(C(=O)Nc2ccc3ccccc3c2)sc1=S	BoNT-A LC inh2 inconclusive, Bead autofluor 21788
COc1ccccc1NC(=O)CC1C(=O)NCCN1C(=O)Nc1ccccc1 (centres undefined)	Bead autofluor 21334
CCCc1cc(=O)n2c(nc3ccccc32)[nH]1	none
CCCCCCN1C[C@H](O)[C@@H](n2cc(-c3ccc(F)cc3)nn2)C[C@@H]1c1ccccc1	none
N#Cc1nc(Cc2cccc3ccccc23)oc1NCC1CCCO1 (centres undefined)	Bead autofluor 21943
CCOC(=O)CSC1=NC(=O)/C(=C/c2ccc(Br)cc2)S1	none
COc1ccc(S(=O)(=O)Nc2ccc(Cc3ccncc3)cc2)cc1OC	none
O=S(=O)(Nc1ccc(-c2nc3ccccc3o2)cc1)c1ccccc1	BoNT-A LC inh2 inconclusive, Bead autofluor 23226
CCn1c(NC(=O)c2ccc(COc3ccc(C)cc3[N+](=O)[O-])o2)nc2ccccc21	Bead autofluor 22323
COc1ccc(C(=O)Nc2ccc(Cl)cc2F)cc1S(=O)(=O)N1CCCC1	none
CN(CCc1ccccn1)Cc1ccc(Cl)cc1	Bead autofluor 20900
CCOC(=O)c1c(C)n(CCN2CCN(C)CC2)c2ccc(OC)cc12	Bead autofluor 20539
CCCCC1(CC)C(=O)NC(=O)NC1=Nc1ccc(OC)cc1 (centres undefined)	Bead autofluor 21503

Compound activity deposited in PubChem BioAssay by several laboratories.
